Assay outcomes: PubChem, National Center for Advancing Translational Sciences (NCATS)
HPGD block = inhibitors of human 15-hydroxyprostaglandin dehydrogenase (HPGD); Potency, µM, without a hit: at the top dose activity change, negative = inhibition, most hits filed as inhibitors; purified HPGD, NADH fluorescence kinetic, PGE2 substrate; P15428; AID 894; 4.3% of 150,000 active; also: potency is read from the fitted curve at half-maximal effect
Target sequence (P15428 whole entry, looked up): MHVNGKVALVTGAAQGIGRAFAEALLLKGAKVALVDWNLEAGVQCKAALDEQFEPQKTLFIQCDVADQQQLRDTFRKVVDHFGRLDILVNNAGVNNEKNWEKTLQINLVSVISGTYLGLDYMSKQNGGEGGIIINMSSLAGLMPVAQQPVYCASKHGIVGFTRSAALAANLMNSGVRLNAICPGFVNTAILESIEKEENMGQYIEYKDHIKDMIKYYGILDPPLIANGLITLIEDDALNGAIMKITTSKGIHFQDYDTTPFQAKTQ
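20 nM HPGD preincubated 15 min at room temperature with compound in 50 mM Tris-HCl pH 8, 0.01% Tween 20. Started with 1 mM NAD+ and 30 uM prostaglandin E2; NADH fluorescence (360/450 nm) read 5 times over 30-s intervals, last minus first.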
PNC inhibitor = perinucleolar compartment assembly inhibition. PC3M PTB-GFP, PNC prevalence imaging, 16 h; active compounds read low. activity change (PNC), negative = inhibition, % at 10 µM. 3.1% of 140,000 active;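 active = readout at or below -70, meaning at least 70% loss of cells showing the perinucleolar compartment, a nuclear body marking cancer cells; inconclusive = readout between -30 and a set limit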;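 also: plate controls were DMSO wells for no effect and camptothecin positive control wells for full effect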
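PC3M cells stably expressing PTB-GFP, 750–1000 cells/well, treated 16 h at 37 °C with compound (23 nl of library stock), in duplicate. After paraformaldehyde fixation and Hoechst stain, imaged at 20x; PNC prevalence scored by image analysis.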
LMNA splice mod = LMNA splicing modulation. HeLa LMNA splicing GFP/RFP minigene ratio, 48 h. Potency, µM (highest dose often 46.1 µM), for inactives: top-dose ratio change, negative = inhibition, hits mostly inhibitors. 0.01% of 200,000 active. AID 1487; active = well fitted inhibition curve with a large enough effect in the signal ratio, with a control signal flat, not every such curve was filed as active; inconclusive = small, poorly fitted or top-dose-only effect, or effect the other way, or a change in a side signal; the % refers to the signal ratio; also: potency is read from the fitted curve at half-maximal effect
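S3 HeLa stable clones carrying a lamin A-EGFP splicing minigene plus DsRed2 were seeded at 600 cells/well in Opti-MEM with 2% FBS, pin-dosed and incubated 48 h at 37°C. Acumen cytometry (488 nm) gave the GFP/RFP total-intensity ratio.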
ALDH1A1 inh = ALDH1A1 (human) enzyme inhibition. Purified ALDH1A1, NADH fluorescence, propionaldehyde substrate. Potency, µM (top dose mostly 75.3 µM), without a hit: at the highest dose activity, negative = inhibition, actives largely listed as inhibitors. 7.3% of 220,000 active. AID 1030;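 also: potency is read from the fitted curve at half-maximal effect; plate controls were no enzyme wells and a reference inhibitor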
Target sequence (P00352 whole entry, looked up): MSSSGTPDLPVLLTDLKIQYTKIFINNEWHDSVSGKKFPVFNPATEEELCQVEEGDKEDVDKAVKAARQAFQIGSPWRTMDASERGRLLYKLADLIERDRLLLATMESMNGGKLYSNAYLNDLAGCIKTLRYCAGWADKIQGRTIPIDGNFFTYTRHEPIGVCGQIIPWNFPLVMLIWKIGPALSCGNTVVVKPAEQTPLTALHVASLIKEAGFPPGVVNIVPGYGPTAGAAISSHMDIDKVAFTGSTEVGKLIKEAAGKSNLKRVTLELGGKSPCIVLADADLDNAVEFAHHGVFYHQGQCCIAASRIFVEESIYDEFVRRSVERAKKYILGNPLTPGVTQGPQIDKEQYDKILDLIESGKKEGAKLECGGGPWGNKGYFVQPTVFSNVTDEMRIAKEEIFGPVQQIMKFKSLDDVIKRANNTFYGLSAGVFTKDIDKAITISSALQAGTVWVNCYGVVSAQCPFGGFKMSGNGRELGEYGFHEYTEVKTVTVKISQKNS
ALOX12 inhib = inhibitors of human 12-lipoxygenase (ALOX12); purified 12-hLO, xylenol orange hydroperoxide absorbance; AID 1452; P18054; 0.12% of 150,000 active; Potency, µM (top dose mostly 57.1 µM), without a hit: at the highest dose activity change, negative = inhibition, most hits filed as inhibitors; active = well fitted inhibition curve with a large enough effect; inconclusive = small, poorly fitted or top-dose-only effect; also: potency is read from the fitted curve at half-maximal effect; nearly all actives have a fitted effect of over 55% in size
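Lipoxygenase turnover measured by absorbance at 573 and 405 nm after Fe-XO development. Human 12hLO 150 nM, arachidonate 40 uM, pH 7.0 Hepes buffer with detergent; 15 min compound preincubation, 30 min reaction.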
Numbers without * were called inactive; ? = inconclusive; / = no result given; [ ] = another dose, or the depositor's remark. Sampled rows, rich in hits. Any-hit rate of the full collection: about 10%. Unless noted, calls follow the shape of the dose curve; as a rule, active = well fitted inhibition curve with a large enough effect (not every such curve was filed as active); inconclusive = small, poorly fitted or top-dose-only effect, or another doubt; inactive = no such curve, though single readings can be large or run the other way. Unless noted, % is scaled to controls: 0 for no effect and ±100 for the full control effect.

SMILES | HPGD block | PNC inhibitor | LMNA splice mod | ALDH1A1 inh | ALOX12 inhib
CC1CCN(c2c(NCC3CCC(C(=O)NCc4ccccc4Cl)CC3)c(=O)c2=O)CC1 (centres undefined) | 16µM* | 30 | -1% | 1% | -1%
Cc1cc2c(nc1C)CCCCN2C[C@H](O)CN1CCCc2nc(-c3ccc(Br)cc3)ccc21 | / | / | / | -1%[13.5 µM] | /
CCn1cc(C(=O)NCc2ccco2)c(=O)c2cc(S(=O)(=O)N3CCC(C)CC3)ccc21 | -21% | 19 | 2% | ? | -16%
Cc1nc(-n2nc(C)c(CCC(C)C)c2C)sc1C(=O)Nc1ccc(Cl)cc1 | / | / | 6%[46 µM] | / | /
O=C(CN1CCCCC1)Nc1ccc(S(=O)(=O)N2CCCCCC2)cc1 | -1% | 10 | 1% | 1% | 5%
CC(C)OC(=O)CSc1nnc(-c2ccc(C(C)(C)C)cc2)n1N | 18µM* | 34 | -8% | 18µM* | -7%
c1ccc(CSc2ccc(-c3cccnc3)nn2)cc1 | / | / | / | -3% | /
CCOC(=O)c1ccc[n+](C(C)C(=O)c2ccc(-c3ccccc3)cc2)c1 (centres undefined) | -9% | 19 | -12% | 5.6µM* | 5%
COc1cc(NC(=S)NCc2ccco2)cc(OC)c1OC | 16µM* | ? | -15% | ? | -7%
CC(=O)Nc1ccc(S(=O)(=O)Nc2nc3ccccc3nc2-n2ccc(=NC(=O)c3ccc(F)cc3)cc2)cc1 | / | / | -1%[9.22 µM] | 0% | /
Cc1ccc(C2(O)CN(c3ccccc3C)C3=[N+]2CCS3)cc1 (centres undefined) | -1% | 16 | -2% | 20µM* | -6%
CNc1nc(CCN2C(=O)c3ccccc3C2=O)cs1 | -9% | -5 | -4% | ? | 1%
COc1ccc(O)c(C(=O)c2cnn(C(=O)c3cc(C)oc3C)c2)c1 | -15% | 13 | 6% | 3.5µM* | -9%
Cc1cc(C)c2c(=O)[nH]c(SCC(=O)N3CCCCC3)nc2n1 | ? | 26 | -1% | ? | -1%
O=C(O)c1ccc(N2CC3CC(C2)c2cccc(=O)n2C3)c(NC(=S)Nc2ccc(Cl)cc2Cl)c1 (centres undefined) | / | / | 1%[46 µM] | 16µM* | /
CCc1ccccc1-n1nnnc1-c1cnccc1C(F)(F)F | / | / | / | 18µM* | /
C=CCn1c(C)c(C(C)=O)c(N2CCN(c3ccccc3)CC2)nc1=S | -23% | 27 | 2% | 28µM* | -12%
O=C(Nc1ccc(-c2noc(CCc3ccccc3)n2)cc1)c1ccco1 | 25µM* | -89* | -14% | ? | 5%
C[C@]12C=CC(=O)C=C1CC[C@@H]1[C@H]3C[C@@H](O)[C@](O)(C(=O)CO)[C@@]3(C)C[C@H](O)[C@]12F | -15% | / | 25% | 7%[20.9 µM] | -2%[25.6 µM]
Cn1c(Cn2nnc3ccccc32)nnc1SCC(=O)N1c2ccccc2Sc2ccccc21 | -10% | 1 | ? | 5% | 0%
O=C(NCc1ccco1)c1cccc(-c2nnc(-c3ccccc3)o2)c1 | 13µM* | 5 | -13% | ? | -7%
COc1ccc(-c2c(C)c3ccc(O)c(CN4CCCC4)c3oc2=O)cc1 | / | / | -3%[46 µM] | / | /
CCOC(=O)c1cccc(NC(=O)c2cc3c(=O)n(Cc4cccnc4)ccc3nc2C)c1 | / | / | 8%[46 µM] | / | /
Cc1cc(C)c(NC(=O)c2cc(S(=O)(=O)N3CCCC3)cn2C)c(C)c1 | / | / | -4%[46 µM] | / | /
Cc1c(Cl)cccc1NC(=O)COCc1cc(-c2ccc3c(c2)OCO3)on1 | / | / | -7%[46 µM] | / | /
SMILES | HPGD block | PNC inhibitor | LMNA splice mod | ALDH1A1 inh | ALOX12 inhib
Cc1ccc(NC(=O)CN2C(=O)S/C(=C\c3ccc(-c4cccc(C(=O)O)c4C)o3)C2=O)cc1C | / | / | / | -15% | /
CCOC(=O)N1CCN(S(=O)(=O)c2cccs2)CC1 | -13% | 47 | 7% | -2% | 2%
O=C(COC(=O)/C=C/c1ccco1)Nc1cccc([N+](=O)[O-])c1 | -14% | -28 | -4% | 25µM* | -3%
CCC(=O)c1ccc(OCc2ccc(C(=O)OC)o2)c(OC)c1 | 22µM* | ? | 3% | ? | -12%
COc1ccc(-n2c(=O)c(C)nc3cnc(Oc4ccccc4)nc32)cc1 | -8% | / | / | 2.5µM* | 1%
COc1ccccc1N1C(=O)c2ccccc2NC1c1ccncc1 (centres undefined) | -26% | -2 | 0% | ? | -1%
CCCCC/C=C\C\C=C/C=C/C=C/[C@@H](SCC(NC(=O)CCC(N)C(=O)O)C(=O)NCC(=O)O)[C@@H](O)CCCC(=O)O (some centres undefined) | -5% | / | / | 0% | 1%
O=C(NCc1cccs1)c1ccc(Cn2c(SCc3ccc(F)cc3)nc3cccnc32)cc1 | / | / | -6%[46 µM] | / | /
CCOC(=O)c1oc2cc(O)c(CC)cc2c(=O)c1-c1cscn1 | / | / | -4%[46 µM] | -13% | /
O=C(Cn1cc(S(=O)(=O)Cc2cccc(Cl)c2)c2ccccc21)NCc1ccccc1Cl | / | / | 11%[46 µM] | / | /
CCCn1c(C)nc2c(NC(C)CCCN(CC)CC)nc(C)nc21 (centres undefined) | -12% | / | / | 3% | 3%
NC(=O)c1ccc(N=C2C(=O)Nc3ccc([N+](=O)[O-])cc32)cc1 | / | / | / | 13µM* | /
Cc1noc(C)c1C(=O)N1CCC2(CCN(C(=O)NC(C)C)CC2)CC1 | -7% | / | / | 8% | 3%
COc1ccccc1NC(=S)NCCc1ccc(Cl)cc1 | -11% | 74 | 2% | ? | 14µM*
O=C(Oc1cccc2c(OC(=O)N3CCCC3)cccc12)N1CCCC1 | -26% | -100* | -7% | ? | 0%
O=C(Oc1ccccc1)c1ccc(NC(=O)c2ccco2)cc1 | 13µM* | 43 | 8% | 18µM* | 0%
CC(=O)c1ccc(NC(=O)/C(Cl)=C/c2ccccc2)cc1 | / | / | / | -3% | /
O=C(CN1C(=O)C2CCCCN2c2ccc(C(=O)N3CCCC3)cc21)NCc1ccccc1 (centres undefined) | / | / | 2%[46 µM] | / | /
COc1ccc2c(c1)CC(C(=O)NCCCN1CCN(c3ccc(F)cc3)CC1)CO2 (centres undefined) | / | / | -8%[46 µM] | / | /
O=S(=O)(NC1CCCCC1Sc1ncccn1)c1ccccc1 (centres undefined) | -11% | 13 | -6% | ? | 1%
CCc1cc2c(=O)n(Cc3ccco3)c(SCC(=O)N3CCCc4ccccc43)nc2s1 | -26% | 17 | ? | 4.5µM* | ?
Cc1nc(NC(=O)CSc2ccccc2N)sc1C | -19% | -25 | -18% | 22µM* | 5%
CCOC(=O)c1cc(-c2ccc(OC(F)F)cc2)nc2c1c(=O)[nH]c(=O)n2C | ? | -84* | 5% | -3% | 17%
Cc1ccc(OCC(=O)Nc2nnn(C)n2)c(C)c1 | -1% | -22 | -1% | -1% | 1%
COc1ccc(C/C(C)=N/NS(=O)(=O)c2ccc(Br)cc2)cc1 | / | / | / | 2.8µM* | /
SMILES | HPGD block | PNC inhibitor | LMNA splice mod | ALDH1A1 inh | ALOX12 inhib
CC(C)NS(=O)(=O)c1ccc(NC(=S)NC(=O)c2cccc([N+](=O)[O-])c2)cc1 | ? | -13 | -11% | 8.9µM* | -14%
COc1cccc(NC(=O)Cn2cc3c(n2)CCCCC3)c1 | -16% | -18 | -2% | ? | -3%
COC(=O)CNC(=O)COC(=O)C(Cc1ccccc1)NC(=O)c1ccco1 (centres undefined) | -4% | -115* | 6% | ? | 6%
COc1cccc(NC(=O)C(Cc2ccccc2)NC(=O)C2CCC(C)CC2)c1 (centres undefined) | -4% | -119* | ? | -6% | -8%
CN1CCN(C(=O)c2cc3nc(-c4ccc(Cl)cc4)cc(C(F)(F)F)n3n2)CC1 | ? | 1 | -11% | ? | -4%
CS(=O)(=O)N(Cc1ccc(Cl)cc1)c1ccc(C(=O)Nc2cccnc2)cc1 | -10% | ? | ? | 0% | -18%
COc1ccc(NC(=O)Cn2c(SCc3ccc(C)cc3)nc3cccnc32)c(OC)c1 | / | / | -7%[46 µM] | / | /
O=C(Cc1ccccc1)Nc1ccccc1CO | 14µM* | 8 | -2% | ? | -1%
O=C(O)c1ccccc1NCc1ccncc1 | ? | 7 | 12% | ? | -5%
